# AmpC inh detg = inhibitors of E. coli AmpC beta-lactamase with detergent. P00811. 370,000 compounds, 0.041% hits. AmpC hydrolysis of nitrocefin, absorbance 480 nm, 0.01% Triton. AID 485294. Potency, µM (highest dose often 114 µM), for inactives: top-dose activity change, negative = inhibition, actives largely listed as inhibitors;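 also: potency is read from the fitted curve at half-maximal effect; 0% = no-compound wells and -100% = no-enzyme wells; nearly all actives have a fitted effect of over 25% in size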
# Target sequence (P00811 whole entry, looked up): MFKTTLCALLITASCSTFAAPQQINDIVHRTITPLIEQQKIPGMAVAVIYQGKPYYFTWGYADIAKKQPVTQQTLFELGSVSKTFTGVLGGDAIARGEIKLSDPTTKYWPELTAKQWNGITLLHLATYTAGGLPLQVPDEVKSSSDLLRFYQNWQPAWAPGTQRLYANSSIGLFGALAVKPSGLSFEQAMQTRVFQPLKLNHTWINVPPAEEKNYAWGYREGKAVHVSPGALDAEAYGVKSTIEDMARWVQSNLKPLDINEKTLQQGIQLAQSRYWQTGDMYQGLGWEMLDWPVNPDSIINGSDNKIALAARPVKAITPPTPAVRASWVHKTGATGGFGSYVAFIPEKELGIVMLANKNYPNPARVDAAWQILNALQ
#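 20 mM phosphate pH 7.0 + 0.01% (detergent screen) or 0.0001% Triton X-100; 5.3 nM AmpC reagent; cpd preinc 15 min RT; nitrocefin (800 uM stock) to start; A480 q20 s × 4 min; Activity was normalised to no-enzyme and no-compound control wells.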
# AmpC no deterg = blocks E. coli AmpC beta-lactamase in detergent-free assay. 330,000 compounds, 0.52% hits. Potency, µM (highest dose often 57.1 µM), for the others: at the top dose activity change, negative = inhibition, most hits filed as inhibitors. AmpC nitrocefin hydrolysis, absorbance 480 nm, 0.0001% Triton. P00811;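 also: potency is read from the fitted curve at half-maximal effect; plate controls were no compound for no effect and no enzyme for full effect; nearly all actives have a fitted effect of over 20% in size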
#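 20 mM phosphate pH 7.0 + 0.01% (detergent screen) or 0.0001% Triton X-100; 5.3 nM AmpC reagent; cpd preinc 15 min RT; nitrocefin (800 uM stock) to start; A480 q20 s × 4 min; Activity was normalised to no-enzyme and no-compound control wells.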
# CHX counter = counter-screen hit for Shiga toxin inhibitors, cycloheximide | cell reporter, cycloheximide protein synthesis inhibition counterscreen | max response, % | 300,000 compounds, 12% hits; in the data active = max response mostly above about 13%, no sharp cut-off; inactive = mostly below about 14%; also: read at 38.3 µM for the half of the compounds with a filed dose; 0% is about no effect
# NS1 inh = inhibitors of influenza NS1 protein function | Potency, µM (series often up to 46.1 µM), for the others: at the highest dose activity, positive = more growth | 270,000 compounds, 0.4% hits | AID 2326; calls by dose curve; also: potency is read from the fitted curve at half-maximal effect; actives are rising curves; nearly all actives have a fitted effect of over 50% in size
#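 S. cerevisiae expressing influenza A NS1, grown in glucose, washed, then diluted 1:100 into pH 6.0 -URA galactose medium with 23 nl compound. Growth recovery read as OD600; NS1-free strain serves as control.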
# Shiga toxin inh = Shiga toxin inhibition | Vero cells, Shiga toxin protein synthesis inhibition reporter | 290,000 compounds, 9.2% hits | inhibition, % at 38.7 µM; in the data active = inhibition mostly above about 28%, no sharp cut-off; inactive = mostly below about 43%; also: 0% is about no effect
# * = called active by the depositor; i = inactive; ? = inconclusive; nt = not tested or not shown; [ ] = dose if it differs, or a comment. Shown is part of a subset that was picked to be rich in hits. Unless noted, calls follow the shape of the dose curve; as a rule, active = well fitted curve in the direction sought with a large enough effect; inconclusive = small, poorly fitted or top-dose-only effect, or another doubt; inactive = no such curve, though single readings can be large; an effect the other way counts as inactive or inconclusive.
SMILES,AmpC inh detg,AmpC no deterg,CHX counter,NS1 inh,Shiga toxin inh
COc1ccccc1CNC(=O)c1n[nH]c2ccccc12,3%,-17%,29*,3%,46*
C=CCC(O)[C@H](Cc1cnc2ccccc2c1)[C@H](/C=C/CCCC)c1ccccc1 (stereo partly specified),nt,nt,9,nt,10
COc1ccc(-c2nc(C#N)c(NCCc3ccccc3)o2)cc1OC,?,-26%,22*,-110%,50
C/C(=N/OC(=O)c1c(-c2c(Cl)cccc2Cl)noc1C)c1cnccn1,4%,58%,-2,0%,-7
O=C(CNC(=O)c1ccccc1)OC1CCCCC1,3%,-7%,35*,nt,56*
O=C(NCc1cccs1)c1ccc2c(c1)OCCO2,?,-5%,37*,-2%,22
Cc1nc2ccc(-c3nc4ccccc4o3)cc2[nH]1,-4%,9%,52*,-190%,68*
NCCN1C(=O)c2ccccc2[C@@]1(O)c1ccc(Cl)cc1,nt,nt,nt,0%,nt
c1c2c(cc3sc(N4CCCCC4)nc13)OCO2,-10%,-2%,21,-32%,25
C/C(N)=C(/C#N)C(=O)CSc1nnc(Nc2ccccc2C)s1,-14%,-26%,46*,13%,51*
CCN1CCN(C(=O)c2cc3c(s2)-c2c(C)cccc2OC3)CC1,-10%,158%,29*,7%,34*
COc1ccc(OC)c(NC(=O)CC2C(=O)NCCN2C(=O)c2ccccc2)c1 (stereo unspecified),0%,-4%,-5,5%,-4
Cc1ccccc1-n1nc(CO)c(C(=O)NCc2cccnc2)n1,24%,nt,nt,nt,nt
CCCCCNC(=O)CCc1ccccc1,-8%,-9%,13*,1%,14
CN(C)S(=O)(=O)c1ccc2c(c1)N(CC(=O)NCc1cccc(Br)c1)C(=O)CS2,3%,nt,nt,nt,nt
CC(=O)c1cccc(NC(=O)c2cc(C(C)C)on2)c1,-10%,-19%,40*,-57%,84*
Cc1cc2ncc(-c3cccc(Cl)c3)cn2n1,6%,-15%,48*,nt,75*
C#CCN1C(=O)C2(OCCO2)c2ccccc21,1%,-3%,1,1%,-15
O=C(NCCN1CCOCC1)C1(C(F)(F)F)CC(CCCO)CCCO1 (stereo unspecified),nt,nt,-2,nt,-4
CCCCCOc1ccc(C2c3c(oc4ccccc4c3=O)C(=O)N2c2nc(C)c(C)s2)cc1OCC (stereo unspecified),18%,nt,nt,nt,nt
O=C(O)CCC(=O)N1N=C(c2ccccc2)CC1c1cccs1 (stereo unspecified),-3%,-18%,1,-4%,6
COc1ccc(N2CCN(C(=O)c3cccnc3)CC2)c([N+](=O)[O-])c1,1%,0%,-1,-5%,-7
O=C(NCC1COc2ccccc2O1)c1cc2ccccc2o1 (stereo unspecified),-13%,-24%,31*,7%,65*
O=C(N/N=C/c1ccc(OC(F)F)cc1)C1=COCCO1,-8%,-16%[11.4 µM],51*,nt,78*
Cc1ccc(C(=O)CCNc2ccccc2)o1,0%,nt,27*,-48%,76*
SMILES,AmpC inh detg,AmpC no deterg,CHX counter,NS1 inh,Shiga toxin inh
CC(=O)Nc1ccc(-c2csc(-c3cccnc3)n2)cc1,6%,1%,72*,12%,111*
COC(=O)C(C)n1cnc2c(cnn2-c2ccc(Cl)cc2)c1=O (stereo unspecified),-12%,-12%,54*,-4%,69*
CC(=O)Nc1ccc(Nc2c(CCC(C)C)c(C)c(C#N)c3nc4ccccc4n23)cc1,-3%,nt,nt,nt,nt
CC(=O)N(c1nnc(-c2cccc(C)c2)s1)C1CCCC1,-4%,14%,40*,9%,nt
CCCCc1c(O)nc(SCC(=O)N2CCCCC2)[nH]c1=O,-12%,-12%,17*,4%,65
CCn1c(=N)c(C(=O)NCc2ccccc2)cc2c(=O)n3cc(C)ccc3nc21,6%,nt,nt,nt,nt
CC(C)CN1CCC(=O)N(C(CSc2ccc(Br)cc2)c2ccccc2)CC1 (stereo unspecified),nt,nt,32,nt,25
COCC1CCCN(C(=O)c2ccc3oc(Cc4ccc(Cl)cc4)nc3c2)C1 (stereo unspecified),-4%,166%,21,-32%,18
COc1ccccc1OCC(=O)NCCSCc1ccccc1Cl,?,6%,13,-47%,-44
Cc1cccc(Cc2nnc(CCC(=O)NCc3ccncc3C)o2)c1,0%,120%,31*,0%,35
CCCCn1c(SCc2ccccc2C#N)nc2c(sc3ccccc32)c1=O,1%,nt,nt,nt,nt
Cc1cccc(NC(=O)CSc2nnc(C)c(=O)n2N)c1,-5%,-26%,-2,nt,1
O=C(Cn1cc(C(=O)c2ccccc2)c2ccccc21)NCc1ccco1,-5%,-39%,78*,0%,74
CSc1ccc(CNC(=O)Cn2ccc3cc(S(=O)(=O)N4CCCC4)ccc32)cc1,19%,nt,nt,nt,nt
Cc1ccccc1NC(=O)CCCC(=O)c1ccccc1,3%,5%,16,0%,-5
CCOC(=O)c1c(C)[nH]c(C(=O)COC(=O)CNC(=O)C2CCCCC2)c1C,6%,-13%,34*,-4%,146*
Cc1ccc(C(=O)Nc2ccc(Br)cc2)cc1S(=O)(=O)N1CCOCC1,1%,nt,nt,nt,nt
COc1cccc(C(=O)OCC(=O)c2c[nH]c3ccccc23)c1O,5%,-29%,34*,11%,93*
O=C(CSc1ccccn1)N1CCN(c2ccccc2)CC1,-3%,-6%,35*,2%,35*
Nc1ccc(O)cc1C(=O)OCC(=O)c1ccc(C2CCCCC2)cc1,-4%,-52%,61*,10%,145*
COc1cc([C@H]2OC[C@H]3[C@@H]2CO[C@@H]3c2ccc(O[C@H]3O[C@H](CO)[C@@H](O)[C@H](O)[C@H]3O)c(OC)c2)ccc1O[C@@H]1O[C@H](CO)[C@@H](O)[C@H](O)[C@H]1O,nt,-1%,nt,nt,nt
COc1ccc(C(=O)/C=C(\C)Nc2ccc3c(c2)OCO3)cc1,-9%,-8%,49*,12%,i
CCOC(=O)c1ccc(NC(=O)c2c(NCc3sccc3C)sc3c2CCCCC3)cc1,3%,nt,nt,nt,nt
Cc1cccc(NC(=S)N=Nc2c(O)n(CN3CCOCC3)c3ccccc23)c1C,3%,-29%,1,3%,-7
COc1ccc2[nH]c(C(=O)O)c(CCNC(=O)/C=C/c3ccc(O)c(OC)c3)c2c1,-5%,-27%,-4,3%,-5
COc1ccc(CCNC(=O)c2ccc3nc(N4CCCCC4)sc3c2)cc1OC,-8%,106%,22*,-5%,34*
FCCCOc1ccc(-c2nccc(-c3ccccn3)n2)cc1,-7%,72%,20*,-7%,35*
Cc1cc(C(=O)CN2CC(C)OC(C)C2)c(C)n1-c1ccccc1 (stereo unspecified),?,12%,13*,8%,50*
CSc1cccc(NC(=O)/C=C/c2ccc(Cl)cc2)c1,-1%,?,40*,-16%,51*
CC(=O)n1nc(-c2ccccc2)nc1NCc1cccs1,-3%,-46%,25*,-4%,30
